Reference: PubChem BioAssay AID2279 (Southern Research Specialized Biocontainment Screening …, 2010)
Entries with a potency or affinity are not part of this list.

assay: CCR5-tropic HIV-1 fusion blockers – cell-based, CCR5-tropic Env, dose response (AID 2279); conditions: CCR5-tropic HIV-1 Env, reporter read-out; series mostly up to 50 µM; inhibition: at the top concentration; call rule not given here

inhibition, inactive:
O=C(O)c1cc(NC(=O)c2ccc(Br)cc2)cc(NC(=O)c2ccc(Br)cc2)c1 30.4%
CCc1nnc(NS(=O)(=O)c2ccc(NC(=S)NC(=O)/C=C/c3ccc(C(C)C)cc3)cc2)s1 37.6%
Cc1ccc(NC(=O)COc2cccc(/C=C3\SC(=S)N(CCC(=O)O)C3=O)c2)cc1Cl 14.1%
CCc1nnc(NS(=O)(=O)c2ccc(N/C=C(\C=O)c3nc4cc(Cl)ccc4o3)cc2)s1 -1.49%
CCOc1cc(/C=C2/C(=N)N3C(=NC2=O)SN=C3S(=O)(=O)CC)ccc1OC(=O)c1ccco1 -0.67%
COc1ccc(C(=O)Nc2ccc(/C(C)=N/NC(=O)c3ccncc3)cc2)cc1 2.59%
Cc1ccc(C)c(S(=O)(=O)/N=C2\C=C(NS(=O)(=O)c3ccccc3)C(=O)c3ccccc32)c1 32.6%
CC(C)S(=O)(=O)C1=NSC2=NC(=O)/C(=C\c3ccc(-c4cccc(C(=O)O)c4)o3)C(=N)N21 1.16%
N#Cc1c(-c2ccccc2)nc(SCc2ccc(Cl)cc2)[nH]c1=O 7.41%
COc1ccc(-c2csc(NC(=O)CSc3nc(C)nc4sc(C(=O)O)c(C)c34)n2)cc1 -1.45%
COc1cccc(NS(=O)(=O)c2ccc3c(c2)C2C=CCC2C(c2ccc(C(=O)O)cc2)N3)c1 (centres undefined) 11.7%
COc1cc(/C=C2/C(=N)N3C(=NC2=O)SN=C3S(C)(=O)=O)ccc1OS(=O)(=O)c1ccccc1 25.4%
O=C(O)CSc1cc(C(=O)c2ccccc2O)cn2c(=O)c3c4c(sc3nc12)CCCC4 -1.15%
CC1=C(C(=O)OC(C)C)C(c2ccc(Cl)cc2)n2c(s/c(=C\c3ccc(OCC(=O)O)cc3)c2=O)=N1 (centres undefined) 23.1%
